{
  "source": "the supplement of paper PMC10105736",
  "binders": {"B1": {"name": "Prosalpha7 (protein)", "chain": "MSTIGTGYDLSASQFSPDGRVFQIDYASKAVEKSGTVIGIRGKDAVVLAVEKIITSKLYEPDAGGRIFTIEKNIGMAVAGLVADGNFVADIARQEAANYRQQFEQAIPLKHLCHRVAGYVHAYTLYSAVRPFGLSIILASWDEVEGPQLYKIEPSGSSFGYFACASGKAKQLAKTEMEKLKMDMRTDELVESAGEIIYKVHDELKDKDFRFEMGLVGRVTGGLHLINPSELTEKARKAGDAANKDEDSDNETH"}, "B2": {"name": "Jupiter (protein)", "chain": "MAAYAAFKHVELYNVGKAKKRVLRPPGGGSSDIFGSEMPQTPRNVKNRMASNIFAAEKDNGVKNNVRQGAHRFYFIGDAPRRGQKTVDSHSRLFGEPTRPITPGKNHMKSSIPFGQNTEAVAAQKLLTTNGHYNGKSGSVSSASSSVSSSTENLKMNSGSRSEGNPVTGEGYKVVANEYSQRQESSNGGTPVINKNRIPPGGYSSGLW"}, "B3": {"name": "Rtca (protein)", "chain": "MDAEKMLEIDGSYLEGGGQALRNALSLSCILGKPVRVVKIRASRPSPGLSHQHLHGLNLLRDITNADVVGNYLLSSTVEFTPRTILDNTYRVETHTAASITLIYQMALPVLLFAGRPSRLIVSGGTNVDFAPPVEYMQEVLLPNLKHFGVSFDLKVQRYGFYPRGQGRCQLDVQPVTKLNSGKLVAFGRIKSVSGVAYCAGRLPVNIAIDMQQTAQREIHRLWPSQQCSIEPIKHSRQKAFHNGAGILMTVNTTSDVVLGASALGKKRIDGHVLGSEASCQLGDYMRKQVCVDDYMQDQLIIYMALAVGRSTMRTGKLTNHTRTAINVAEQMTGVKFDVAMEPGGQMLVSCKGLGHVNKLI"}, "B4": {"name": "Ndg (protein)", "chain": "MPTFGSKLLACLLLSSVILVSGQFEHYLDSLRASELYEFEDGSLGSIHLLPKGDSETIVLQLEQPIHFYGEQYEQLYINTNGILTFNSEFPEYLNQPFPLEYASIAAFYSNVDTSFSDEGTSISLFESKEQSILDRASSLVRYAFSSQSEFEARQVIVATWRNVGYFDSKTDRLNTFQVALIANEQSTFVQFIYPDGGLNWLQGETAGLGLPDIRAQAGFVAEDGRFYTLNGSGSENARFLSESTNLGVPGVWLFEVAPIENEQNVRSPDNAESLTESPALALSCQAHAHQCHEKAECHDKAEGYCCVCGSGFYGNGKSCLANDQPIRVTGTLTGELNKQPVSEEAKLQSYVVTSEGRTYTTINPLTPELGAQLRLVLPLLTTVPWLFAKSVGGVANGYQLTGGVYTHVSRLQFDSGENLHVNQTFEGLNYWDQLSVKIEIYGEVPAVAADAVLILPDYVEEYTFERPGELKSVQVLNINITEEQRVLGLQVEQRILYRSCLRDDEADPSATKVLQKISKVALDYVERDQALRIGAMSKVGVTPESNACNDGTADCVENSVCVPYEDTYRCDCYHGFAAQLDERGVEVCLDIDECATGSHVCDENAVCDNTEGGFNCYCTEGFEGNGYRCLSNSTADNIEYPPAVEGQAEPTSEPSPNPSPYPDQGQDQEREREDDQYPQPNPYPYPEEQIPQHPDECYRCSKDADCYQGRCTCHEGFDGDGYTCTNICGHGEVWENGRCEPLLLERHDVDPLCDALGECRCPYGYELSEDSQRCTYVQEFDGERNADLIPCDVDENCHINATCNWYGQELRHICTCQPGFRGDGYNCDPISDDSCAIRPDICDVHADCVYEEHLGKSECQCQAGYTGNGFNCQLAAECQSAEHCGENAFCDDGVCRCQADFERDVSDRCVPAGRCGSVFCGSNAICKWDSAEGVQYCDCLDGYQGDALTGCTSKPLSCHVLNNCGIHATCEPTEDPANYECQCIAGFKGDGYVCIEEQNCLNNPTLCDMNAQCRSTNSGLVCVCNQGFFGNGSLCQERQHQDSDFLIVSQGVMIARVPLNGRNVRPISVAQMAIGLDKDCVEGRVYWGDISTKKIVSTKYDGTDLRPFITTDIESPEGIAIDVISRRLYWADSAKDTIEVASLDDPSLRAVIINKQLVNPRGIAVDPYREKLFWSDWDRESPKIEMSNLDGTGRELLLGKDDVTLPNSLVVLENSGEVCYADAGTKKVECIEPQNRQIRTISNELSYPFGITFTHDQFYWTDWTTKKVEIVDSLGARQTPIQPPFFGSHKMYGMTVVEQHCPQYQSPCQISNGGCTDSRLCLVNRQAPSGKSCKCTSASTGCTVLAPGY"}, "B5": {"name": "nudE (protein)", "chain": "MESPPMFNSVEDECRYWKERSKQYHKEWTDVKQEYDEFVEQSREMEIEMDATLDQKQSIIKDLTAKLTMFERENESLKLKLESHGIDMSNMEKQLETVKKDRDTMKVYLRQLEQKNDDLERAHRILNESIENFEKMLDQAYEKNALLELEVDEKGLLQEKLQRLMDETRDLKQELNVKSRFTPVVNGTSVPTANDTNTVNSSMNSSASLPNGIVANGELVKHDNAVATRATSVSVNALNGSLVNRNEYNQQHSLKSDGDETEDVPREWSANAAATPLLPAIHTSGAGRTALLLAGCRVVWILQFSVIHKPQIRNPIT"}, "B6": {"name": "IntS10 (protein)", "chain": "MPSQEENELYMVKEAQRLRKSDPCAAMAWIITAKTLYPNAFNLQYEAYLLERDAQNYEEAAKCFSAIATNFQNQHTELWQEINSLTNALRNENETTPEHEFYVKMYKHLTPEVQHNIFMHTINHSADNLERIYIYILMFNKFPKSAITQAPRLLEMLAEGMKTEPDLYQRILVEEVLPMIQNKPPELSPNLACRLYTSSLEFYLRQIMDESDTADAWKNIFKVLMICGQMMGWEPFLPFSKHVNQNVYWEKLVDILSGSPAGSSQVLFYATTLFIYSLHGYIRNCKLRIEDADVTHVLVEGFMEWSPEGDGSEVPSMEPPKFSLTTAISPELSKAFLHAAQCWQLLNTDQFQRDFSQLMLALPLAPWISRFLFDLAIYFGHRDEANKLMADMTTQSSLVQSLQILSLNLMQGSMTLQGFQCILKILSELPTTQGQLLENMSLKGHRHMVFLPLTRSALVQYCVGAIISRLSRKVFEPNVPDRLLGDILVLQQLNLLNDVLLTQQIFNLIKQRKSFNLRTLSTYIINIDLLEELSHIWNSQQEDNFELTSSPNSSGTPTATTVAGGSQSRRIGTRGADKGARDEFRAITRQQIARCNENVITLLANFINQEHLMLAQHIFGISQPVETIVIK"}},
  "experiment_in_all_cases": "MAPPIT interaction score (arbitrary units); higher = stronger binary interaction signal, active = hit call of the paper",
  "key": {"[1]": {"biological_target": "CG4707", "conditions": "MAPPIT configuration: N-N; pair source set: Curagen_high_conf"}, "[2]": {"biological_target": "CG4789", "conditions": "MAPPIT configuration: N-N; pair source set: Lit-BS-16"}, "[3]": {"biological_target": "PVRAP", "conditions": "MAPPIT configuration: N-N; pair source set: Lit-BS-16"}, "[4]": {"biological_target": "CG4853", "conditions": "MAPPIT configuration: N-N; pair source set: Curagen_low_conf"}, "[5]": {"biological_target": "CG4860", "conditions": "MAPPIT configuration: N-N; pair source set: Curagen_high_conf"}, "[6]": {"biological_target": "CG4884", "conditions": "MAPPIT configuration: N-N; pair source set: Finley_Y2H"}, "[7]": {"biological_target": "CG5062", "conditions": "MAPPIT configuration: N-N; pair source set: Curagen_low_conf"}, "[8]": {"biological_target": "slmo", "conditions": "MAPPIT configuration: N-N; pair source set: Curagen_high_conf"}},
  "note": "Values without a mark were called inactive.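 Rule for the calls: active = MAPPIT score above the 99th percentile of random reference set scores in the same batch; inactive = at or below it.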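 Note: HEK293T cells with Epo stimulation, STAT-responsive firefly luciferase reporter, fold induction versus unstimulated cells divided by the larger fold induction of two negative controls lacking either bait or prey.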",
  "data": [
    {"binder": "B1", "values": [
      {"measurement": "MAPPIT interaction score", "setting": "[1]", "result": -0.137}
    ]},
    {"binder": "B2", "values": [
      {"measurement": "MAPPIT interaction score", "setting": "[2]", "result": 0.553},
      {"measurement": "MAPPIT interaction score", "setting": "[3]", "result": -1.6}
    ]},
    {"binder": "B3", "values": [
      {"measurement": "MAPPIT interaction score", "setting": "[4]", "result": 1.6}
    ]},
    {"binder": "B4", "values": [
      {"measurement": "MAPPIT interaction score", "setting": "[5]", "result": -0.238}
    ]},
    {"binder": "B5", "values": [
      {"measurement": "MAPPIT interaction score", "setting": "[6]", "result": 0.246}
    ]},
    {"binder": "B6", "values": [
      {"measurement": "MAPPIT interaction score", "setting": "[7]", "result": -0.102},
      {"measurement": "MAPPIT interaction score", "setting": "[8]", "result": 1.15}
    ]}
  ]
}
